# Bioassay records deposited in PubChem BioAssay by National Center for Advancing Translational Sciences (NCATS).
# TDP1 cell CPT: DT40-hTDP1 cell growth loss with CPT; actives 12% (n = 420,000); Potency, µM (top dose mostly 46.2 µM), for the others: at the top dose activity change, negative = growth inhibition, actives largely listed as inhibitors; chicken DT40 Tdp1-/-;hTDP1 cells + 20 nM CPT, ATP luminescence, 48 h; also: nearly all actives have a fitted effect of over 55% in size
#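 Chicken DT40 Tdp1-/- cells complemented with human TDP1, 400 cells/well, exposed to compounds plus 20 nM camptothecin for at least 48 h at 37 C; viability read as ATP content by CellTiter-Glo luminescence.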
# VDR inh: inhibitors of human vitamin D receptor | P11473 | VDR-SRC2-3 peptide fluorescence polarization, 2 h | Potency, µM, for the others: max response, negative = inhibition, actives largely listed as inhibitors | actives 0.93% (n = 400,000)
#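 After 23 nl compound addition and a short centrifugation, plates sat for 2 hours at ambient temperature; polarization of fluorescence then indicated loss of VDR binding to peptide SRC2-3.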
# TDP1 block: inhibitors of human tyrosyl-DNA phosphodiesterase TDP1; Q9NUW8; recombinant TDP1, AlphaScreen DNA substrate cleavage; Potency, µM (titrated, usually from 130 µM), for inactives: at the highest dose activity change, negative = inhibition, hits mostly inhibitors; actives 0.28% (n = 350,000); AID 485290; also: nearly all actives have a fitted effect of over 40% in size
# Target sequence (Q9NUW8 whole entry, looked up): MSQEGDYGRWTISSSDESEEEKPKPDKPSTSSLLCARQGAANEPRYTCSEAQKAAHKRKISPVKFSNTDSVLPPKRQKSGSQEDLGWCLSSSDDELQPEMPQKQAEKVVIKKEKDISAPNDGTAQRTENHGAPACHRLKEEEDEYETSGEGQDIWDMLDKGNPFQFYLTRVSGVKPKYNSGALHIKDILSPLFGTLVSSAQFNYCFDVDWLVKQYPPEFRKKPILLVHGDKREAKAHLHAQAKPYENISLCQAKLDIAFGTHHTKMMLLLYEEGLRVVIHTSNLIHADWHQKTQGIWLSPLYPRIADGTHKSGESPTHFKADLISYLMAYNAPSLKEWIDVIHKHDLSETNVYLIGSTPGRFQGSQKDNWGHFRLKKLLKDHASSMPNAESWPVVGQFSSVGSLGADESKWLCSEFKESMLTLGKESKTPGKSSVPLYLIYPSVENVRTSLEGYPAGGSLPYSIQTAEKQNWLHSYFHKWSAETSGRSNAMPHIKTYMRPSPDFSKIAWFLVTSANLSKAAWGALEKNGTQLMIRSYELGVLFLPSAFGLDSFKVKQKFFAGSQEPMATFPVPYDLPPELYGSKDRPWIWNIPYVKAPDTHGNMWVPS
#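 Signal: AlphaScreen proximity between streptavidin donor and anti-FITC acceptor beads on intact substrate. Reaction: Tdp1 1 nM, substrate 15 nM final, 5 min RT after 15 min compound preincubation.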
# PLK1 PBD inh: blocks phosphopeptide binding to human PLK1 polo-box domain; P53350; Plk1 PBD binding of FITC phosphopeptide, fluorescence polarization; Potency, µM, inactives show max response, negative = inhibition, most hits filed as inhibitors; actives 2.8% (n = 360,000); AID 720504; also: series mostly up to about 57 µM; nearly all actives have a fitted effect of over 65% in size
# GCN5L2 inh: blocks human GCN5L2 histone acetyltransferase; Q92830; GCN5L2 HAT assay, ThioGlo1 CoA-SH fluorescence; Potency, µM (doses to about 58.9 µM), without a hit: top-dose activity change, negative = inhibition, actives largely listed as inhibitors; actives 0.21% (n = 390,000)
#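 Free CoA generated was detected with ThioGlo1 (50uM) fluorescence at Ex340nm/Em540nm, read immediately and after 20 min at room temperature. Enzyme, 20 nM in HEPES pH 7.5 buffer, saw compounds 15 min before adding 75uM H3(1-25) peptide and 70uM acetyl-CoA.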
# TDP1 cell noCPT: qHTS for Inhibitors of human tyrosyl-DNA phosphodiesterase 1 (TDP1): qHTS in cells in absence of CPT. DT40 Tdp1-/- hTDP1 cells, no CPT, ATP luminescence, 48 h. Potency, µM (top dose mostly 46.2 µM), without a hit: at the highest dose activity change, negative = growth inhibition, hits mostly inhibitors. actives 15% (n = 420,000). AID 686978, 2013; also: nearly all actives have a fitted effect of over 55% in size
#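 No-CPT arm: Tdp1-/-;hTDP1 DT40 cells (400/well) plus compounds, incubated ≥48 hr at 37 °C. Readout CellTiter-Glo luminescence.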
# Active calls of the source: *; ? = inconclusive; . = not tested or not shown; [ ] = another dose, or the depositor's remark. Compounds with a hit are over-represented: about 18% of the library has one in this group of screens. Calls follow the shape of the dose curve; as a rule, active = well fitted curve in the direction sought with a large enough effect; inconclusive = small, poorly fitted or top-dose-only effect, or another doubt; inactive = no such curve, though single readings can be large; an effect the other way counts as inactive or inconclusive. % is scaled to controls: 0 for no effect and ±100 for the full control effect; potency is read from the fitted curve at half-maximal effect.
SMILES,TDP1 cell CPT,VDR inh,TDP1 block,PLK1 PBD inh,GCN5L2 inh,TDP1 cell noCPT
COCc1nc2ccccc2n1Cc1ccc(C(C)(C)C)cc1,21µM*,6%,-2%,.,-7%,26µM*
CCOc1ccc2[nH]c(C(=O)N/N=C/c3cc(OC)c(OC)c(OC)c3)cc2c1,?,7%,.,-8%,24%,16µM*
Clc1ccc(SCCN2CCNCC2)cc1,?,-2%,3%,4%,-19%,18µM*
CC(C)C(=O)Nc1ccc2c(c1)Cc1cc(NC(=O)C(C)C)ccc1-2,-13%,-9%,.,-5%,-18%,15%
COc1ccc(CCNC(=O)CSc2nc(-c3ccc(F)cc3)cc(C(F)(F)F)n2)cc1OC,18µM*,-11%,-4%,.,-1%,?
C(=N\Nc1nc(-c2ccccc2)cs1)/c1ccncc1,-24%,10%,7%,-20%,-6%,?
O=C1Nc2ccccc2N(C(=O)c2ccc(-c3ccccc3)cc2)C1c1nc2ccccc2[nH]1 (centres undefined),?,.,.,-4%,.,21µM*
Brc1ccc(N/N=C(/N=Nc2nn[nH]n2)c2ccccc2)cc1,2.9µM*,?,11%,?,?,2.6µM*
CCCSc1cc(NCCOC(=O)CCC)c([N+](=O)[O-])c2nonc12,2.6µM*,?,6%,17µM*,0%,4.6µM*
Cc1ccc(-c2nc(CSc3nc4ccccc4c(=O)n3C)cs2)cc1,18µM*,-7%,2%,-4%,-8%,26µM*
Cn1nc(-c2ccc(C(=O)Nc3ccc(F)cc3)cc2)c2ccccc2c1=O,?,-8%,-15%,-16%,1%,?
COc1cc(OC)c(-c2cc(C(=O)NCc3ccc(F)cc3)c3c(-c4ccccc4)[nH]nc3n2)cc1OC,?,2%,1%,.,4%,?
Cc1ccc(-c2nnc(Nc3ccc(C(N)=O)cc3)c3ccccc23)cc1S(=O)(=O)NCC1CCCO1 (centres undefined),?,6%,4%,-20%,-11%,?
COc1ccc(Nc2cc(C(=O)NCCCN3CCOCC3)c3ccccc3n2)cc1OC,29µM*,-2%,8%,-7%,0%,?
CC(=O)N1c2cc3ccccc3cc2N(C(C)=O)c2cc3ccccc3cc21,?,-10%,.,-11%,.,-62%
CCCOc1ccc(N)cc1N,5.2µM*,?,7%,?,4%,4.1µM*
NS(=O)(=O)c1ccc(CNC(=O)/C=C/c2ccco2)cc1,-12%,-21%,.,?,-6%,-11%
Cc1ccc(S(=O)(=O)NC(C)CCc2ccccc2)cc1C(N)=O (centres undefined),?,6%,8%,-12%,-4%,18µM*
CC(=O)N/N=C\c1ccccc1OC/C=C/c1ccccc1,16µM*,9%,5%,-2%,0%,?
O=C(OCc1ccc([N+](=O)[O-])cc1)c1cc(=O)c2ccccc2o1,30%,22%,9%,-7%,-15%,-18%
Cc1ccc(O)c(-c2cc(C(=O)NCc3ccc4c(c3)OCO4)[nH]n2)c1,?,4%,5%,4%,-3%,?
CCCC(C)NC(=O)Cc1ccc(Br)cc1 (centres undefined),-15%,10%,0%,-1%,1%,-22%
CCc1ccc(C(=O)c2cn(CC(=O)Nc3cc(F)ccc3F)c3nc(C)ccc3c2=O)cc1,-7%,-10%,-3%,.,-23%,-1%
COC(=O)[C@@H]1CCCN1C(=O)c1c(OC)cc(=O)n2c1CCN(Cc1ccc3c(c1)CCO3)CC2,27%,.,.,.,.,-4%
Cn1c(=O)c2cc(NC(=O)NCc3ccccc3)ccc2n1Cc1ccc(Cl)cc1,?,.,.,-5%,.,?
SMILES,TDP1 cell CPT,VDR inh,TDP1 block,PLK1 PBD inh,GCN5L2 inh,TDP1 cell noCPT
Cn1c(=O)n2n(c1=O)[C@H]1[C@H](O)[C@H]3O[C@@H]3/C(=N/OC[C@@H](O)COCc3ccco3)[C@@H]1CC2,.,.,-2%[21 µM],.,.,.
O=C(NCCCN1CCOCC1)c1ccc(-n2nc(C(F)(F)F)cc2-c2cccs2)cc1,18µM*,4%,3%,-11%,-2%,18µM*
O=C(CCCCn1cnc2c(=S)nc[nH]c21)Nc1ccc(C(=O)O)c(O)c1,1%,-17%,.,-17%,.,-3%
CCOC(=O)c1c(C)oc2nc(C)nc(NCc3ccc(OC)cc3OC)c12,?,-6%,-1%,.,-5%,13µM*
CC(C)(C)c1ccc(C(=O)NCCc2csc3nc(-c4ccccc4F)nn23)cc1,21µM*,5%,9%,.,-4%,?
C=CCN(c1ccccc1OC)S(=O)(=O)c1ccc(Cl)c(C(=O)NCc2ccco2)c1,18µM*,.,.,-3%,.,13µM*
Cc1ccc(NCc2nnc(SCC(=O)N3CCCc4ccccc43)o2)c(C)c1,5.8µM*,4%,7%,-6%,-10%,18µM*
COc1ccccc1/C=C/C1(C(=O)NC2CCCC2)CC(=O)N1c1ccccc1 (centres undefined),6.5µM*,-3%,.,-2%,4%,7.3µM*
Cc1ccc(C)c(Cn2c(=O)n(Cc3ccc4c(c3)OCO4)c(=O)c3oc4ccccc4c32)c1,-6%,10%,5%,.,-7%,-13%
Cc1ncc2c(c1CNS(=O)(=O)c1cccs1)CCN(C(=O)/C=C/c1ccc(F)cc1F)C2,2%[9.04 µM],.,.,.,.,?
Cc1nc(NC(=O)c2ccccc2)sc1-c1csc(Nc2ccc(C(=O)O)cc2)n1,21µM*,-9%,3%,?,5%,12µM*
Cc1cc[n+](C2=C([O-])c3ccccc3C(=O)/C2=N\S(=O)(=O)c2cccs2)cc1C,?,28%,5%,-14%,1%,?
C=CCNc1ncnc2c1ncn2[C@H]1CN(Cc2cccc3ccccc23)C[C@@H](CO)O1,?,.,.,-4%,.,?
O=C(O)CCn1cnc2onc(-c3cc(F)cc(F)c3)c2c1=O,1%,-1%,4%,.,-8%,5%
O=C(CSc1ccc(C(F)(F)F)cc1[N+](=O)[O-])N1CCOCC1,-7%,-18%,.,-30%,-10%,-11%
CCOc1cc(/C=N/NC(N)=O)cc(Br)c1OCc1ccccc1F,-27%,-8%,2%,-5%,-2%,?
COc1ccc(Cl)cc1NC(=O)CSc1nccn1-c1ccc(Cl)cc1,?,3%,7%,.,0%,-29%
